The sequences below were run against C17orf103 (assay: pooled miR-30 sensor sort-seq; sequence = guide strand). Settings: shRNA.
Note: reference of the scale not given here.

Q: With TCATGACATCCGTTGAGCCGGA as the sequence, how does the sensor-assay potency score (higher = more potent) read?
A: -0.377

Q: With TGTACCAGCAGGTGAGATGGGC as the sequence, how does the sensor-assay potency score (higher = more potent) read?
A: -0.507

Q: Which sensor-assay potency score (higher = more potent) does the source give for TTCTCCTTGACGTACTTCTGGA here?
A: -0.93

Q: Which sensor-assay potency score (higher = more potent) does the source give for TCTCCTTGACGTACTTCTGGAT here?
A: -0.358

Q: For TAACTCTGAGTCTGTTCCCAGT, which sensor-assay potency score (higher = more potent) is on record?
A: -0.884

The sequences below were run against C17orf48 in the same assay as above. Settings: shRNA.

Q: How did the sensor-assay potency score (higher = more potent) turn out when TATGTCTGTAGTATCGCCGCCT was run?
A: -0.223

Q: TACACTGCTCGTATTTTGGAGA was tested. Which sensor-assay potency score (higher = more potent) did it give?
A: -0.905

Q: With TAGTGTTAAGTTTAGAGTGTGT as the sequence, how does the sensor-assay potency score (higher = more potent) read?
A: 0.18

Q: Which sensor-assay potency score (higher = more potent) does the source give for TATCTTCATACACTGCTCGTAT here?
A: 0.128

Q: How did the sensor-assay potency score (higher = more potent) turn out when TATACTGTGCATTATATCCATC was run?
A: -0.953

Q: For TGATCTTCTAGAAACTTAGTGT, which sensor-assay potency score (higher = more potent) is on record?
A: 0.0518

Q: How did the sensor-assay potency score (higher = more potent) turn out when TTCTTGTAATTCATAATTCTAT was run?
A: -1

Q: With ATCGATGATATCTCCAAGCTGA as the sequence, how does the sensor-assay potency score (higher = more potent) read?
A: -0.464

Q: How did the sensor-assay potency score (higher = more potent) turn out when TTGAGGACTATTCAGTTCCGTA was run?
A: -1.1

Q: Which sensor-assay potency score (higher = more potent) does the source give for TTCAACATCATTTTGTCAGGAT here?
A: 1.06

Q: Which sensor-assay potency score (higher = more potent) does the source give for TTCAATAACTCCTTCTAGGTTG here?
A: -0.121

Q: Which sensor-assay potency score (higher = more potent) does the source give for ATCTTCTAGAAACTTAGTGTTA here?
A: -1.09

The sequences below were run against C17orf64 in the same assay as above. Settings: shRNA.

Q: Which sensor-assay potency score (higher = more potent) does the source give for TTGAGTTTTGGTTTTTGAGAAA here?
A: -0.844

Q: For ATCTTTCTTGACATGGTCCTGG, which sensor-assay potency score (higher = more potent) is on record?
A: -0.00122

Q: TTTCTTGACATGGTCCTGGGAT was tested. Which sensor-assay potency score (higher = more potent) did it give?
A: -0.0819

Q: Which sensor-assay potency score (higher = more potent) does the source give for TTTATTCCTAATTAAGACCTGA here?
A: 0.154

Q: How did the sensor-assay potency score (higher = more potent) turn out when TTGGTGTACTTGTAAAGTCGGC was run?
A: -0.519

Q: Which sensor-assay potency score (higher = more potent) does the source give for TTCCTTTATCCTCTTCCTCTTG here?
A: -0.925

Q: How did the sensor-assay potency score (higher = more potent) turn out when TGTACTTGTAAAGTCGGCGAAG was run?
A: -0.717

Q: Which sensor-assay potency score (higher = more potent) does the source give for TTTTTGATAAGGACAATTCTTT here?
A: -0.341

Q: With TTGGGCAGACTGTCTTCCCGGT as the sequence, how does the sensor-assay potency score (higher = more potent) read?
A: -0.108

Q: Which sensor-assay potency score (higher = more potent) does the source give for TTCATGCCGCTGATGTTGCTGT here?
A: -0.699

Q: With TCTTTCTTGACATGGTCCTGGG as the sequence, how does the sensor-assay potency score (higher = more potent) read?
A: -0.903

Q: For TTAAAGAATCTTTCTTGACATG, which sensor-assay potency score (higher = more potent) is on record?
A: -1.34

Each sequence was assayed against C17orf71 in the same assay as above. Settings: shRNA.

Q: Which sensor-assay potency score (higher = more potent) does the source give for TTCATCTTCAGCTCTAGTCCTG here?
A: 0.0154

Q: With TTTAAGTTTATCAGCATCCGAA as the sequence, how does the sensor-assay potency score (higher = more potent) read?
A: -0.269

Q: With TACTTGACCATGAACTTCTGGA as the sequence, how does the sensor-assay potency score (higher = more potent) read?
A: 0.427

Q: TTTGCCAACTGGACAATCCTTA was tested. Which sensor-assay potency score (higher = more potent) did it give?
A: 0.137

Q: For TTGACTGGTAGGCACTGTGGGC, which sensor-assay potency score (higher = more potent) is on record?
A: -0.647

Q: Which sensor-assay potency score (higher = more potent) does the source give for TTGTGTCTAAGTCTCCTTCATC here?
A: -0.792

Q: Which sensor-assay potency score (higher = more potent) does the source give for TTTCTTGCTTAGAACTAGCTCC here?
A: 0.179

Q: Which sensor-assay potency score (higher = more potent) does the source give for TTAGCTTCCAGTCTTTGCCAAC here?
A: -1.08

Q: TCATCTTCAGCTCTAGTCCTGA was tested. Which sensor-assay potency score (higher = more potent) did it give?
A: -0.0647

Q: TTCCACAACACTTTTCTTCCAG was tested. Which sensor-assay potency score (higher = more potent) did it give?
A: 0.741

Q: Which sensor-assay potency score (higher = more potent) does the source give for TATTGTGATATAGCACAGGCGG here?
A: -1.08
